Screens from PubChem BioAssay.
A selection: hits, their analogues and other compounds. The true share with any hit is near 19%.
IL-1B inflam inh = qHTS for Inhibitors of Inflammasome Signaling: IL-1-beta AlphaLISA Primary Screen | 360,000 compounds, 4.7% hits | activity change, % at 57.5 µM | THP-1 LPS/ATP IL-1B secretion, AlphaLISA, 16 h; active compounds read low; in the data active means activity change below about -50%; inconclusive means mostly about -30% to -49%
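THP-1 cells pretreated 1 hr with compounds (up to 57.5 uM final), then stimulated with LPS (250 ng/mL final) plus ATP (1.25 mM final); secreted IL-1B measured by AlphaLISA after 16 hr, decreased signal indicating inhibition.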
TDP1 cell noCPT = qHTS for Inhibitors of human tyrosyl-DNA phosphodiesterase 1 (TDP1): qHTS in cells in absence of CPT; Potency, µM (doses to about 46.2 µM), without a hit: at the top dose activity change, negative = growth inhibition, actives largely listed as inhibitors; AID 686978, 2013; 420,000 compounds, 15% hits; DT40 Tdp1-/- hTDP1 cells, no CPT, ATP luminescence, 48 h; further: potency means the concentration at half of the fitted maximal effect; nearly all actives have a fitted effect of over 55% in size
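Chicken DT40 Tdp1-/- cells complemented with human TDP1, screened without camptothecin (DMSO vehicle only), 400 cells/well. Compounds pin-transferred, cells incubated at 37 °C for at least 48 hr. Growth read as ATP-dependent luminescence (CellTiter-Glo, 30 min at RT).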
DT40 TDP1 CPT = qHTS for Inhibitors of human tyrosyl-DNA phosphodiesterase 1 (TDP1): qHTS in cells in presence of CPT; chicken DT40 Tdp1-/-;hTDP1 cells + 20 nM CPT, ATP luminescence, 48 h; Potency, µM (series often up to 46.2 µM), for inactives: top-dose activity change, negative = growth inhibition, actives largely listed as inhibitors; 420,000 compounds, 12% hits; AID 686979, 2013; further: potency means the concentration at half of the fitted maximal effect; nearly all actives have a fitted effect of over 55% in size
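Cell growth measured by CellTiter-Glo luminescence after a minimum 48 h, 37 C compound exposure with 20 nM CPT in Tdp1-knockout DT40 cells stably expressing hTDP1, seeded 400/well; qHTS titration format.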
HT1080NT lethal = qHTS for induction of synthetic lethality in tumor cells producing 2HG: qHTS for the HT-1080-NT fibrosarcoma cell line. Potency, µM (top dose mostly 46.1 µM), for inactives: at the highest dose activity, negative = less viability, hits mostly cytotoxic. 360,000 compounds, 1.6% hits. AID 686970, 2013. HT-1080-NT fibrosarcoma viability, CellTiter-Glo ATP luminescence, 48 h;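 further: NT is the 2HG producing partner of a matched IDH1 knockdown line; potency means the concentration at half of the fitted maximal effect; 0% = DMSO-treated cells and -100% = media-only wells without cells; nearly all actives have a fitted effect of over 55% in size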
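Luminescent CellTiter-Glo readout after 48 hours of compound exposure at 37 degrees C defined viability of HT-1080-NT cells. Activity was normalized to DMSO wells and cell-free media wells; concentration-response curves were fitted and assigned curve classes.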
HT1080 IDH1KD tx = qHTS for induction of synthetic lethality in tumor cells producing 2HG: qHTS for the HT-1080-IDH1KD cell line | HT-1080 IDH1 knockdown viability, ATP luminescence, 48 h | Potency, µM (series often up to 46.1 µM), for the others: at the top dose activity, negative = toxicity, actives largely listed as cytotoxic | 360,000 compounds, 2% hits | AID 686971, 2013;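 further: potency means the concentration at half of the fitted maximal effect; 0% = DMSO wells and -100% = cell-free medium wells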
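Luminescent ATP read-out (CellTiter-Glo, 10 min at room temperature) after 48 h compound exposure at 37 °C gave viability of IDH1-knockdown HT-1080 cells. Activity was normalised to DMSO and cell-free wells, then fitted as concentration-response curves.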
An asterisk follows results filed as active; u = inconclusive; x = not tested or not shown; [ ] = another dose, or the depositor's remark. Unless noted, the call rests on the fitted dose curve; in most records, active means well fitted curve in the direction sought with a large enough effect; inconclusive means small, poorly fitted or top-dose-only effect, or another doubt; inactive means no such curve, though single readings can be large; an effect the other way counts as inactive or inconclusive. Unless noted, on the % scale 0 is the no-effect control and ±100 the full control effect.

SMILES | IL-1B inflam inh | TDP1 cell noCPT | DT40 TDP1 CPT | HT1080NT lethal | HT1080 IDH1KD tx
c1ccc2c(CNC3CCCCCC3)c[nH]c2c1 | -70* | 7.3µM* | 3.3µM* | u | 20µM*
CCCN[C@@H]1CCc2c(OC)cccc2[C@@H]1C | x | -22% | 13% | x | x
O=C(Nc1ccc(Cl)cc1C(=O)c1ccccc1)c1ccc(Br)o1 | -15 | u | -20% | -17% | u
COc1ccc(NC(=O)N2CC3(CCN(C(=O)Oc4ccccc4)CC3)C2)cc1 | x | -30% | -7% | x | x
NP(=O)(OCCCc1ccccc1)Oc1ccc(Cl)cc1 (centres undefined) | 3 | -12% | -26% | -1% | -1%
CCCNC(=O)N1[C@H]2CC[C@@H]1C(C(=O)OC)=C(c1ccc(-c3ccccc3)c(F)c1)C2 | u | 7.3µM* | 9.2µM* | -13% | -6%
COP(=O)(OC)C1(O)C(=O)Nc2ccc(Br)cc21 (centres undefined) | 0 | u | 16µM* | 12% | 14%
CCOC(=O)[C@]12Cc3ccccc3[C@H]1N(Cc1ccccc1)C(=O)c1cc(OC)ccc12 | -13 | 18µM* | u | u | u
CCN1C[C@]2(CO)CC[C@H](OC)[C@@]34C2[C@H](OC)[C@@](O)(C13)[C@@]1(O)C[C@H](OC)[C@H]2C[C@@H]4[C@@H]1[C@H]2OC | 3 | 2% | 25% | 10% | 0%
CC(=O)Nc1ccccc1C(=O)OCC(=O)c1ccc2c(c1)OCCO2 | 9 | -2% | 5% | 11% | 13%
CCCCn1c(=O)c(C(=O)Nc2ccsc2C(=O)OC)c(O)c2ccccc21 | 22 | 5.2µM* | 21µM* | 1% | -9%
C[C@]12CCC3C(CC[C@H]4C[C@H](O)CC[C@]34C)C1CCC2=O (some centres undefined) | 22 | u | 1% | -2% | 4%
CC(C)NC(=O)N1Cc2cc(C(=O)NC3CCCCC3)nc(-c3cccc(-c4cccnc4)c3)c2[C@@H]1CCO | u | 10µM* | 12µM* | -23% | -24%
CC1CCCCN1C(=O)Cn1cc(C=C2C(=O)N(C)C(=O)N(C)C2=O)c2ccccc21 (centres undefined) | 19 | 0% | 3% | 1% | -8%
CCC(C)(C)n1nnnc1C(c1cccc(C#N)c1)N1CCN(c2cc(C)ccc2C)CC1 (centres undefined) | 24 | 23µM* | 16µM* | 0% | 11%
O=C1CN=C(c2ccccc2)c2cc([N+](=O)[O-])ccc2N1 | -78* | 3% | -21% | 6% | -3%
CCCCCn1c(=O)c(C(=O)Nc2ccccc2N)c(O)c2ccccc21 | 7 | 21µM* | u | 0% | 9%
COCCCN=Cc1c(O)[nH]c(=S)[nH]c1=O | -11 | -9% | 1% | -1% | 8%
O=c1[nH]c(=O)n(Cc2ccc(F)cc2)c(O)c1/C=N/Nc1ccccc1 | 10 | -14% | 18% | 2.3µM* | 2.3µM*
CCOC(=O)[C@]12Cc3ccsc3[C@H]1N(Cc1ccccc1)C(=O)c1ccccc12 | -29 | 18µM* | u | -7% | 0%
CN[C@H]1C[C@@H](N)[C@H](O)[C@@H](O[C@@H]2O[C@H](CO)[C@H](O)[C@@H]3OC4(O[C@H]23)O[C@H](C(N)CO)[C@H](O)[C@H](O)[C@H]4O)[C@@H]1O (some centres undefined) | x | -14% | -5% | x | x
CCCC1=Nc2cc(C(=O)NC3CCC(C)CC3)ccc2Sc2ccccc21 (centres undefined) | x | 4.1µM* | 6.5µM* | x | x
CCCn1cc(S(=O)(=O)c2ccc(OC)cc2)c(=O)c2cc(F)c(N3CCCCCC3)cc21 | x | 23µM* | u | x | x
CC(C)C(=O)Nc1ccc([N+](=O)[O-])c(C(F)(F)F)c1 | 8 | 13µM* | 13µM* | -8% | -20%
Cc1c(N=Nc2c(O)n(Cc3ccccc3)c(=O)[nH]c2=O)c(=O)n(-c2ccccc2)n1C | 21 | 12µM* | 16µM* | -14% | u
SMILES | IL-1B inflam inh | TDP1 cell noCPT | DT40 TDP1 CPT | HT1080NT lethal | HT1080 IDH1KD tx
O=C1NC2C(=CC(O)C(O)C2O)c2cc3c(cc21)OCO3 (centres undefined) | -101* | 0.29µM* | 0.41µM* | u | 1.2µM*
Brc1ccc(CN2CCNCC2)s1 | -2 | u | u | -27% | -20%
O=C(CCc1ccccc1)N1Cc2cc(N3CCCCC3)ccc2-n2nncc2C1 | -30 | u | u | -1% | 4%
CS(=O)(=O)Nc1ccc(Cc2noc(-c3ccc4[nH]cc(CCN)c4c3)n2)cc1 | x | u | -18% | x | x
O=C(CSC1c2ccccc2-c2ccccc21)N/N=C/c1ccc(C(=O)O)cc1 | 8 | 10% | 5% | -3% | 17%
Cc1ccc(Cn2c(SCc3ccc(C(=O)NC4CCCC4)cc3)nc3ccncc32)cc1 | x | 16µM* | u | x | x
CC(C)(C)c1cc(C=C(C#N)C#N)cc(C(C)(C)C)c1O | -77* | 0.65µM* | 0.65µM* | 1.2µM* | 2.1µM*
CCCCn1c(=O)c(C(=O)Nc2ccccc2N)c(O)c2ccccc21 | 28 | 23µM* | u | -1% | 6%
COc1cc(OC)cc(C(=O)Nc2ccc(Cl)cc2C(=O)c2ccccc2Cl)c1 | x | -25% | -16% | x | x
